Compound activity from PubChem.
RMI FANCM FP: disruptors of RMI1/RMI2 association with MM2 peptide – biochemical, fluorescence polarization, human, primary screen | RMI core complex (RMI1/RMI2) binding to FANCM MM2 peptide, human | RMI core complex with F-MM2 peptide; active compounds read low | FP signal (polarization) at 33 µM | 70,000 compounds, 0.58% hits | AID 1159607, 2016; in the data active = FP signal below about 40
Active calls of the source: *; ! = not active in a repeat. Only a selection was taken, and hits are over-represented in it overall.

SMILES | RMI FANCM FP
Cn1cc(C(=O)O/N=C(/N)c2ccc(C(C)(C)C)cc2)c(C(F)(F)F)n1 | 56
COc1ccc(Oc2ccc([N+](=O)[O-])c3nonc23)cc1 | 4*
Cc1cc(NC(=O)c2ccc(S(=O)(=O)N3CCCC3)cc2)on1 | 66
CS(=O)(=O)c1cccc(-c2nnc(NC(=O)c3ccc(S(=O)(=O)N4CCc5ccccc5C4)cc3)o2)c1 | 64
CCOc1ccc(Nc2oc(-c3ccco3)nc2S(=O)(=O)c2ccc(C)cc2)cc1 | 62
Fc1ccc(-c2cc3c(SCc4cccc(C(F)(F)F)c4)nccn3n2)cc1 | 69
Cc1ccccc1-c1ccc(N2CCC(C(=O)NCCc3ccc(S(N)(=O)=O)cc3)CC2)nn1 | 63
NC(=O)c1oc2ccccc2c1NC(=O)/C=C/c1cccc([N+](=O)[O-])c1 | 63
Cc1nc(-c2ccnc(=S)[nH]2)cs1 | 57
CC1CCC(C(C)C)C(OP(=O)(OC2CC(C)CCC2C(C)C)C(O)c2cccnc2)C1 (stereo not given) | 60
CN(Cc1ccccc1)S(=O)(=O)c1ccc(C(=O)Nc2nccs2)cc1 | 76
CCOc1ccc(N2CC(NC(=O)NCC3CCCO3)CC2=O)cc1 (stereo not given) | 56
Nc1ncnc2c1CCC2 | 82
CCc1nnc(NC(=O)CCN2C(=O)/C(=C\c3ccco3)SC2=S)s1 | 65
O=C(OCc1cc(-c2cccs2)on1)c1cccs1 | 56
Cc1ccc(OCC(=O)Nc2cc(-c3ccco3)nn2-c2nc(C)c(C)c(=O)[nH]2)cc1 | 42
Cc1sc(N=Cc2ccco2)c(C#N)c1C | -16*
CC1=C(C(=O)Nc2ccccc2C)C(c2cccs2)n2nc(SCc3ccccc3F)nc2N1 (stereo not given) | 78
C(=N/Nc1nnc(-c2ccccc2)c(-c2ccccc2)n1)/c1ccncc1 | 56
CNC(=O)Cc1csc(Nc2ccc(OC(F)(F)F)cc2)n1 | 61
O=[N+]([O-])c1ccccc1O[C@@H]1O[C@H](CO)[C@H](O)[C@H](O)[C@H]1O | 60
CSc1c2c(c(C#N)c3nc4ccccc4n13)CCCC2 | 73
O=c1c2nc(N3CCOCC3)sc2c(-c2cccs2)nn1Cc1cccc(F)c1 | 66
COc1ccc(OC)c(NC(=O)CSc2nnc3ccc(-c4ccco4)nn23)c1 | 51
CC(=O)Nc1ccc(NC(=O)CSc2ncnc3c2nnn3-c2ccc(C)cc2)cc1 | 106
SMILES | RMI FANCM FP
O=C(c1cnn(-c2ccccc2)c1C(F)(F)F)N1CCN(c2ccnc3cc(Cl)ccc23)CC1 | 60
CN(C)CCN(C(=O)CCS(=O)(=O)c1ccc(F)cc1)c1nc2ccccc2s1 | 56
O=C(c1ccccc1)c1ccc2c3c(cccc13)C(=O)N(c1ccc3c4c(cccc14)CC3)C2=O | 18*
Cc1ccccc1NC1SC(=O)N(CC(C)C)C1=O (stereo not given) | 63
CCC(=O)NCCOc1ccc2nnc(-c3ccccc3)n2n1 | 68
S=c1[nH]nc2ccccn12 | 56
O=C(COc1ccc(S(=O)(=O)Nc2ccccc2)cc1Cl)c1ccccc1 | 57
CCOC(=O)c1c(N)sc(C)c1-c1ccccc1 | 52
CCOC(=O)c1c(C)[nH]c(C(=O)CSc2ccc(Cl)cc2)c1C | 71
CCS(=O)(=O)N1CCc2ccc(NS(=O)(=O)c3ccc(F)c(C)c3)cc2C1 | 64
Cc1onc(-c2c(Cl)cccc2Cl)c1C(=O)N[C@@H]1C(=O)N2[C@@H]1SC(C)(C)[C@@H]2C(=O)O | 65
Cc1ccccc1C(=O)N1CCN(c2ccc(-c3ccccc3C)nn2)CC1 | 71
C=CCn1c(SCC(=O)NCc2ccco2)nc2scc(-c3ccc(Cl)cc3)c2c1=O | 82
COc1ccc(NC(=O)CSc2nnc(-c3cccnc3)n2N)cc1 | 55
COc1ccc(OCC(O)CN(CC(O)COc2ccc(OC)cc2)c2ccc(OC)cc2)cc1 (stereo not given) | 50
O=C(Nc1cnc2ccccc2c1)C1CCN(c2ccc(-c3ccco3)nn2)CC1 | 26*
CCOC(=O)/C(C)=N\NC(N)=S | 42
O=C(Cc1ccc2c(c1)OCO2)N1CCCCC1 | 53
CCOc1ccc(-c2noc(CSc3nc4ccsc4c(=O)n3C3CC3)n2)cc1 | 39*
O=C1N=c2ccccc2=CC1=Cc1sc(=S)n(Cc2ccccc2)c1O | 56
C=CC1=C(C(=O)O)N2C(=O)[C@@H](NC(=O)C(=NO)c3csc(N)n3)[C@H]2SC1 | 34*
Cc1c(Cl)cccc1NC(=O)C(=O)NCC(c1ccc2c(c1)CCN2C)N(C)C (stereo not given) | 68
O=C1N=C(N2CCN(c3ccccc3F)CC2)S/C1=C\c1cccnc1 | 66
CS(=O)(=O)NCc1ccc(-c2cccs2)cc1 | 61
CC1CCCCN1C(=O)C12CCC(C)(/C(=N\O)C1)C2(C)C (stereo not given) | 25*
SMILES | RMI FANCM FP
Cc1sc2nc(SCC(=O)Nc3ccc(S(N)(=O)=O)cc3)n(-c3ccccc3)c(=O)c2c1C | 74
CN(C)C(CNC(=O)c1cccs1)c1cccc2ccccc12 (stereo not given) | 50
CC1=CC(=NS(=O)(=O)c2cccc([N+](=O)[O-])c2)C=CC1=O | -23*
Cc1nc2sccn2c(=O)c1NC(=O)CSCc1ccccc1 | 56
Nc1ccc(Cl)cc1-c1nc2ccccc2[nH]1 | 54
COc1ccc(S(=O)(=O)N(C(C)=O)c2cc3sc(=O)oc3c3ccccc23)cc1 | 60
O=C(Nc1ccc(F)c(C(F)(F)F)c1)C1CCN(c2ccc(-c3ccco3)nn2)CC1 | 68
O=C(CN1CCN(Cc2nc(-c3ccco3)cs2)CC1)N1CCCC1 | 40*
C/C(=N\NC(=O)CCn1nnc2ccccc21)c1cccc([N+](=O)[O-])c1 | 57
NC(=O)/C=C/c1ccco1 | 53
Fc1ccc2nc(NCc3cccnc3)sc2c1 | 66
S=c1[nH]cnc2sc3c(c12)CCC3 | 60
COc1ccc(-c2cc(-c3ccc(Cl)cc3)nc3sc(C(=O)NCCc4ccccc4)c(N)c23)cc1 | -12*
Cc1nc2ccccc2c(=O)n1-c1cccc(NS(=O)(=O)c2cccc([N+](=O)[O-])c2)c1 | 54
COc1ccc(N2CCN(S(=O)(=O)N3CCCCCC3)CC2)cc1 | 64
Oc1ccc(-c2[nH]ncc2Oc2ccccc2)c(O)c1O | 31*
N=c1c2cnn(-c3ccccc3)c2ncn1/N=C\c1ccc([N+](=O)[O-])cc1 | 39*
COc1ccc(C(c2c(C)[nH]c3ccccc23)c2c(C)[nH]c3ccccc23)c(OC)c1 | 16*
CCOc1cccc2cc(-c3csc(NC(=O)c4nc5ccccc5s4)n3)oc12 | 68
Cc1nc(-c2ccccn2)n[nH]1 | 63
O=C(c1cccn(Cc2ccccc2F)c1=O)N1CCCc2ccccc21 | 107
O=c1ccc2cc(O)c(O)cc2o1 | 41
O=C(CSc1nc2c(c(=O)n1-c1ccc([N+](=O)[O-])cc1)SCC2)N1CCCc2ccccc21 | 24*
O=C(C(=O)N(Cc1ccccc1)c1ccccc1)c1cn(CC(=O)N2CCOCC2)c2ccccc12 | 67
O=C(/C=C/c1cc2c(cc1Br)OCCO2)c1c(-c2ccccc2)c2cc(Br)ccc2[nH]c1=O | 51
Cc1cccc(-c2noc(CN3C(=O)COc4ccccc43)n2)c1 | 67
